# Hits are enriched below; roughly 2.4% of the tested compounds scored in any of these assays.
# Wnt act – Wnt/beta-catenin pathway activation | actives 1.2% (n = 300,000) | AID 743398 | Wnt/beta-catenin reporter cell assay, activator, plate reader | activation, % at 9.35 µM; in the data active means activation above about 30%, passing the limit was not always enough; inconclusive means no clear call, values can overlap the other calls
# GSIS activator – GLuc luminescence reporter in INS-1E cells, primary screen for activators of glucose-dependent secretion of insulin; INS-1E GLuc reporter insulin secretion, 2-3 h; activation, % at 16.6 µM; actives 0.61% (n = 370,000);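 active means lowest replicate activation of at least 40%, so every replicate reaches that level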
# NSD2 inh – inhibitors of human histone methyltransferase NSD2; O96028; NSD2 peptide methylation, AlphaScreen, 120 min; inhibition, % at 12.5 µM; actives 0.54% (n = 310,000); AID 743445
# Target sequence (O96028 whole entry, looked up): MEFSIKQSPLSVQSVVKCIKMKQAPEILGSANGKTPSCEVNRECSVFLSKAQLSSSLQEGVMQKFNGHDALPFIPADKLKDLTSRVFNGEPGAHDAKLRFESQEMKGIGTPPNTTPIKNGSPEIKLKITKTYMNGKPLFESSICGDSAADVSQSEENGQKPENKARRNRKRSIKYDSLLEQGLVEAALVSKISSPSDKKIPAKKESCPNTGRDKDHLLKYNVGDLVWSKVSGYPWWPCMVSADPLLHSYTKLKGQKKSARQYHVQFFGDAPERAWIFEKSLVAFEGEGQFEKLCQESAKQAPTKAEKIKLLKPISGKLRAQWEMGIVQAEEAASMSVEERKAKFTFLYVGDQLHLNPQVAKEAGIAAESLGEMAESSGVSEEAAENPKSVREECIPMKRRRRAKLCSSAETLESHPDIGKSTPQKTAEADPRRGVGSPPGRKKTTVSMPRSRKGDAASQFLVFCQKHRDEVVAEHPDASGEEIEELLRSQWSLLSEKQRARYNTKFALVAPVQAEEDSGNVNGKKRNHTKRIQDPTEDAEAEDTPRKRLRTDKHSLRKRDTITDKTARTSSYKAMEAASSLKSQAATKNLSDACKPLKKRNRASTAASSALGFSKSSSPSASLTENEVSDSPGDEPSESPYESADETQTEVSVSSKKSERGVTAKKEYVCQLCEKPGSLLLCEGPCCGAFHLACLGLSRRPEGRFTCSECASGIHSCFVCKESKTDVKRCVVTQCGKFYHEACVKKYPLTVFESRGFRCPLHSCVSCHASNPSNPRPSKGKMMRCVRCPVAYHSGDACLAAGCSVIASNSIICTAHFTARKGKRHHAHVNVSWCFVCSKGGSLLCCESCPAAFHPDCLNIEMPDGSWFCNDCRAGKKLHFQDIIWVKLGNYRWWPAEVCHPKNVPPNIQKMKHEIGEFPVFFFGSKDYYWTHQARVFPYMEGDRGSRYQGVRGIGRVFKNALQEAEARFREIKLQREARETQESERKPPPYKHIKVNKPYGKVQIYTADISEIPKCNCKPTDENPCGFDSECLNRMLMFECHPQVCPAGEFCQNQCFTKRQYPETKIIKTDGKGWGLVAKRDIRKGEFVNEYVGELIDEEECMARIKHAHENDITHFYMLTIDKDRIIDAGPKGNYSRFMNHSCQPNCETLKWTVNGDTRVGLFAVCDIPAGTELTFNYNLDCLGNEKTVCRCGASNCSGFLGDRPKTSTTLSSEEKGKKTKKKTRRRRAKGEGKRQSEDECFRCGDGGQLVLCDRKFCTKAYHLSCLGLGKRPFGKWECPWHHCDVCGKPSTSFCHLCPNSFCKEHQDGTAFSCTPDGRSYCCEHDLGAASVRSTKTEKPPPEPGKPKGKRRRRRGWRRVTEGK
# miR-122 sensor – blocks miR-122 activity in Huh7 sensor cells | Huh7 miR-122 Renilla luciferase sensor, 48 h; neutral wells = 0, positive control = 100 | activation (reporter increase), % at 12.5 µM | actives 0.3% (n = 340,000) | AID 602342;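 active means mean replicate activation score at least 90 and every replicate individually at or above 90; inconclusive means only one of the two criteria met; inactive means neither criterion met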;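 further: higher luciferase means less miR-122 activity so hits act as miR-122 inhibitors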
# MITF act – increases MITF-driven TRPM1 promoter luciferase signal; SK-MEL-5 TRPM1-promoter luciferase, 24 h; % of positive control, neutral wells = 0; actives 0.75% (n = 300,000); activation, % at 12.5 µM;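 active means mean activation of at least 80% with every replicate also reaching 80%; inconclusive means mean reaches 80% but some replicate falls short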
# Dyrk1A ADPGlo – blocks rat Dyrk1A kinase activity; Q63470; ADP-Glo luminescence, NFATc1 peptide; inhibition, % at 12.5 µM; actives 0.43% (n = 310,000); AID 504441
# Dyrk1A artifact – counter-screen for Dyrk1A inhibitors: ADP-Glo luciferase artifacts; ADP-Glo luciferase artifact assay, no Dyrk1A, luminescence; shares compounds with Dyrk1A ADPGlo; AC50, µM (highest dose often 12 µM); 1,300 tested, under 10 active; AID 588348;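 active means fitted half-maximal dose AC50 no more than ten times the top valid tested dose, with luminescence dropping as dose rises; inconclusive means poor fit, or flat fit with 30 to 70% inhibition; inactive means the rest, signal increases included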
# Hits are given with their value; – = inactive; ? = inconclusive; · = not tested or not shown. Unless noted, no stated cut-off is given here; in the data, active means inhibition above about 50%; inactive means the rest.
SMILES,Wnt act,GSIS activator,NSD2 inh,miR-122 sensor,MITF act,Dyrk1A ADPGlo,Dyrk1A artifact
CCC1=Nc2cc(C(=O)NCCN3CCOCC3)ccc2Sc2ccc(C)cc21,–,–,–,–,–,–,·
CCc1ccc(C(=O)Nc2cccc(-c3nn[nH]n3)c2)s1,–,–,–,–,–,83,–
COc1ccc(C(=O)/C=C/c2ccc(O)cc2)cc1,–,–,·,–,–,–,·
S=c1sc2ccccc2n1CCc1ccncc1,–,–,·,–,–,62,–
Clc1cccc(Cc2nn[nH]n2)c1,–,–,·,–,·,59,–
C[C@H](NC(=O)C[C@@H]1C=C[C@H](NC(=O)C2CCOCC2)[C@H](CO)O1)c1ccccc1,·,–,·,·,·,·,·
O=c1c2ccccc2nnn1CSc1nnc(-c2ccc3c(c2)OCO3)o1,–,·,–,–,·,56,–
CC(C)NC(=O)Nc1cccc2c1O[C@H](CN(C)C(=O)NC1CCCCC1)[C@H](C)CN([C@H](C)CO)C2=O,–,–,·,–,–,51,–
CC(C)Nc1cc(C(C)(C)C)nc2c(-c3ccccc3)cnn12,–,–,–,·,?,–,·
O=C1CCN(CCCc2ccccc2)CCN1[C@H](CO)c1ccccc1,–,–,·,·,–,51,–
C[C@H](CO)N1C[C@H](C)[C@H](CN(C)C(=O)C2CC2)Oc2cc(C#CCN(C)C)ccc2S1(=O)=O,·,–,·,–,·,·,·
O=C(O)CCC(=O)Nc1ccc(N2CCCCCC2)cc1,–,·,·,–,–,53,–
CCn1c(C)nc2cc(C(=O)N/N=C/c3ccccc3C)ccc21,–,–,–,–,–,–,·
Cc1ccc(-c2cc(O)cc3sc(=O)oc23)cc1C,–,–,–,–,–,54,–
O=C(COC(=O)C1CC1)NC(=O)c1ccccc1,–,–,–,–,–,–,·
COc1cc(O)c2c(c1)OC(C)(C)CC2=O,–,·,–,–,·,–,·
CCCNC(=O)[C@H]1[C@H](CO)[C@H]2Cn3c(cccc3=O)[C@H]2N1C(=O)CC1CC1,·,–,·,–,·,·,·
COc1cccc(NC(=O)c2ccncc2)c1,·,·,–,–,–,–,·
O=C(c1cc(-c2ccc(O)cc2)on1)N1CCCC1,–,–,–,–,–,–,·
NS(=O)(=O)c1ccc(-c2ccc(/C=C3\NC(=S)NC3=O)o2)cc1,–,–,·,–,–,75,–
O=C(Nc1cccc(Cl)c1)N1C[C@H]2[C@@H](c3ccccc31)[C@H](CO)N2Cc1ccccc1Cl,·,–,·,–,·,·,·
COc1ccc(NC(=O)/C(C#N)=C\c2ccc(-c3cccc(C(=O)O)c3C)o2)cc1,–,–,–,–,–,78,–
Cc1[nH]ccc2c1[nH]c1cc(=O)ccc12,–,–,–,–,–,93,–
CS(=O)(=O)Nc1ccc(-c2cc(/C=C3\SC(N)=NC3=O)c[nH]c2=O)cc1,–,–,·,–,–,86,–
C[C@H]1CN([C@@H](C)CO)S(=O)(=O)c2ccc(C#CCN(C)C)cc2O[C@@H]1CN(C)Cc1ccccn1,·,–,·,–,·,·,·
SMILES,Wnt act,GSIS activator,NSD2 inh,miR-122 sensor,MITF act,Dyrk1A ADPGlo,Dyrk1A artifact
O=C(c1ccc2c3n(nc2c1)-c1ccccc1CO3)N1CCOCC1,·,·,·,–,–,59,9µM
Oc1ccc2ccccc2c1CN1CCCC1,–,–,–,–,–,–,·
Cn1cnc2c(=O)sc3ccccc3c21,–,–,–,–,·,70,–
Cc1ccc(Nc2nc(-c3ccc(F)cc3)cs2)nc1,–,·,–,–,·,·,·
Cc1cc(O)c2c(c1)C(=O)c1cc(O)cc(O)c1C2=O,–,·,·,–,–,66,–
O=C(O)/C=C/c1cccc(NC(=O)Nc2ccc([N+](=O)[O-])cc2)c1,–,–,–,–,–,66,–
CCC(=O)N1[C@@H](CO)[C@@H](c2ccc(-c3ccccc3)cc2)[C@@H]1CN(C)C(C)=O,·,–,·,–,·,·,·
CN(C)CCCOC(=O)COc1ccc(Br)cc1,–,–,–,·,–,68,–
COC1=C/C(=C/c2c(N)n3nc(CC(=O)N4CCCC4)sc3nc2=O)C=CC1=O,–,–,–,–,–,–,·
Cn1c2ccccc2c2cc(/C=N/NC(=O)c3cc(O)ccc3O)ccc21,–,–,–,–,–,61,–
CSCC(=O)Nc1nc(-c2ccc3c(c2)OCCO3)cs1,–,–,–,·,–,68,–
Oc1ccc2nnc3c(Br)cnn3c2c1,–,–,–,·,–,77,–
O=C(O)/C=C/c1ccc2noc(-c3ccccc3)c2c1,–,–,–,–,–,70,–
Cc1ccc(NC2=C(N3CCCCC3)C(=O)c3ccccc3C2=O)cc1,·,–,51,·,–,52,–
C[C@H]1CC=CC[C@H](c2cccc(Cl)c2)NC(=O)[C@H](C)N(C)C(=O)c2ccccc2O1 (mixture of isomers),·,–,·,·,·,·,·
CC1=C(C(=O)OCc2ccc3c(c2)OCO3)C(c2ccc(F)cc2)NC(=O)N1 (centres undefined),–,–,–,–,–,70,–
CO[C@@H](CN(C)C(=O)C1CC1)[C@@H](C)CN(C(=O)Nc1ccc(C(F)(F)F)cc1)[C@H](C)CO,·,–,·,·,·,·,·
Cc1cccc(Nc2cc(C)c3c(O)cccc3n2)c1C,–,–,·,–,–,68,–
Cc1ccccc1NC1=C/C(=N\S(=O)(=O)c2ccc(C(=O)O)cc2)c2ccccc2C1=O,–,–,139,–,–,62,–
O=C(N/N=C/c1ccc(O)c(O)c1)N/N=C/c1ccc(O)c(O)c1,–,–,·,·,–,80,–
CC[C@@H]1C/C=C\C[C@H](c2ccc(OC)cc2OC)NC(=O)[C@H](C)CC(=O)N1,·,–,·,·,·,·,·
COc1ccc2[nH]c3c(c2c1)CCNC3=O,–,–,·,·,–,65,–
COc1cc(C=C2C(=O)c3ccccc3C2=O)ccc1O,–,–,–,–,–,97,–
O/N=C1\CC/C(=N\O)c2nn(-c3ccccc3Cl)nc21,·,–,–,–,–,–,·
COc1ccc(/C=C(/C(=O)c2cccs2)N2C=CC=CC2=C(C#N)C#N)cc1,–,–,–,·,–,64,–
CC1(C)Cc2c(c(-c3ccccc3)[nH]c(=O)c2C#N)CS1,·,–,–,–,–,–,·
CCCCC(=O)Nc1cc(Cl)ccc1C(=O)O,–,·,–,–,–,57,–
C[C@@H]1CN([C@@H](C)CO)C(=O)c2cc(-c3ccc(C#N)cc3)cnc2O[C@H]1CN(C)CC1CCCCC1,·,–,·,–,·,·,·
COc1ccc(NC(=O)N(C)C[C@H]2Oc3ccc(NC(=O)NC4CCCCC4)cc3CC(=O)N([C@H](C)CO)C[C@H]2C)cc1,·,–,·,–,·,·,·
CCC1(CC)NC(=O)N(CC(=O)Nc2sc3c(c2C(N)=O)CCC3)C1=O,–,·,–,–,–,66,–

# Screening data (PubChem BioAssay)
